# Reference: PubChem BioAssay (EPA / NIEHS)
# Results filed as inconclusive are left out. Activity calls are given as the source filed them. Rule for the calls: active = hit-call score of the fitted dose curve at least 0.9, where 1 is the maximum; inconclusive = response in the unintended direction; inactive = score below 0.9. Peptide text beside a SMILES is read from it.
# Tests used:
# [1] = target: rat Thyrotropin Releasing Hormone Receptor (TRH), Trhr (gene 25570) (UniProt Q01717); experiment: NVS_GPCR_rTRH: NovaScreen (NVS) G Protein-Coupled Receptor Assay for rat Thyrotropin Releasing Hormone Receptor (TRH) (AID 2283329);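 note: hit means lower bound tracer signal versus DMSO baseline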
# rat Thyrotropin Releasing Hormone Receptor (TRH), Trhr (gene 25570), sequence (Q01717 whole entry, looked up): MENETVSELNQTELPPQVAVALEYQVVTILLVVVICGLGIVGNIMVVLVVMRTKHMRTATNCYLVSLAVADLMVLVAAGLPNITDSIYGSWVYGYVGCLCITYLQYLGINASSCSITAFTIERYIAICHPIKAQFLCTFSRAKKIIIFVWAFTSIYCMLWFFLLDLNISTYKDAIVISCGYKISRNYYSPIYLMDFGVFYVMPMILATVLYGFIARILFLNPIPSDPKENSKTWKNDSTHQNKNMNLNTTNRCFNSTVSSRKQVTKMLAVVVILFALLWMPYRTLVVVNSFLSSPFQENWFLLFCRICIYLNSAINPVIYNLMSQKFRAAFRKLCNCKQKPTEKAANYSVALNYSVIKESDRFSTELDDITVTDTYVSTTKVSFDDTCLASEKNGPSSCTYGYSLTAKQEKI
# Outline: (§1)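 Cell-free radioligand binding on rat forebrain membranes; bound tracer measured by filter-based scintillation counting 4 hours after dosing. Loss of signal versus DMSO baseline indicates displacement; primary screen at 25 uM in duplicate, actives then run in concentration series.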
# [2] = target: Estrogen receptor (Homo sapiens) (UniProt P03372); experiment: OT_ER_ERaERa_1440: Odyssey Thera (OT) 24-hour HEK293T Protein-Complementation Assay for Estrogen Receptor-alpha/-alpha Homodimer (AID 2283349);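 note: hits raise fluorescence above DMSO for agonists and antagonists alike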
# Estrogen receptor (Homo sapiens), sequence (P03372 whole entry, looked up, the tested form may be a part): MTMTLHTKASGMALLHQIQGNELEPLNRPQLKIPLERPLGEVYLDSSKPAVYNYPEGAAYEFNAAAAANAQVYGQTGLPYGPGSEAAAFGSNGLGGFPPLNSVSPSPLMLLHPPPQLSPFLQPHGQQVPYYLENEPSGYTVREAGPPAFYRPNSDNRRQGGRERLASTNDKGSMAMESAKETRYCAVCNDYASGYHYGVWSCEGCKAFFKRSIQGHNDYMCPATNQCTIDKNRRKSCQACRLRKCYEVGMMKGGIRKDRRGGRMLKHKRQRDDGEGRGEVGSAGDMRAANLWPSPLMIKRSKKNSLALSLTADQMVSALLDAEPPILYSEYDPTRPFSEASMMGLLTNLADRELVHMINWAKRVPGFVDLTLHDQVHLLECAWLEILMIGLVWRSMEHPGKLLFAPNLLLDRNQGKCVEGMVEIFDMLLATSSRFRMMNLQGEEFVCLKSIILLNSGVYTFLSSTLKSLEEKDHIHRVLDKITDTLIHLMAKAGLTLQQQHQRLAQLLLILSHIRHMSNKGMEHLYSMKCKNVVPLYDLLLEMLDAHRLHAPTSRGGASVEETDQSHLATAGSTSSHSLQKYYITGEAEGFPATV
# Outline: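 Stably transfected HEK293T; ERα LBD homodimer PCA. 24 h dosing, fluorescence intensity read, gain-of-signal vs DMSO.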
# [3] = target: Estrogen receptor (Homo sapiens) (UniProt P03372); experiment: OT_ER_ERaERa_0480: Odyssey Thera (OT) 8-hour HEK293T Protein-Complementation Assay for Estrogen Receptor-alpha/-alpha Homodimer (AID 2283351);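 note: rise in fluorescence from reassembled reporter fragments on ERα LBD homodimer in nucleus or whole cell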
# Outline: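 Cells were treated for 8 hours, then imaged on a laser scanning plate cytometer. Complementation of reporter fragments fused to the human ERα ligand-binding domain (residues 310-547) in HEK293T gave fluorescence, and gain of signal over vehicle was fitted.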
# [4] = target: T1, Estrogen receptor (Homo sapiens) + Estrogen receptor beta (Homo sapiens) (UniProt P03372+Q92731); experiment: OT_ER_ERaERb_0480: Odyssey Thera (OT) 8-hour HEK293T Protein-Complementation Assay for Estrogen Receptor-alpha/-beta Heterodimer (AID 2283352)
# T1 sequence (P03372 whole entry, looked up, the tested form may be a part): as above
# T1 sequence (Q92731 whole entry, looked up, the tested form may be a part): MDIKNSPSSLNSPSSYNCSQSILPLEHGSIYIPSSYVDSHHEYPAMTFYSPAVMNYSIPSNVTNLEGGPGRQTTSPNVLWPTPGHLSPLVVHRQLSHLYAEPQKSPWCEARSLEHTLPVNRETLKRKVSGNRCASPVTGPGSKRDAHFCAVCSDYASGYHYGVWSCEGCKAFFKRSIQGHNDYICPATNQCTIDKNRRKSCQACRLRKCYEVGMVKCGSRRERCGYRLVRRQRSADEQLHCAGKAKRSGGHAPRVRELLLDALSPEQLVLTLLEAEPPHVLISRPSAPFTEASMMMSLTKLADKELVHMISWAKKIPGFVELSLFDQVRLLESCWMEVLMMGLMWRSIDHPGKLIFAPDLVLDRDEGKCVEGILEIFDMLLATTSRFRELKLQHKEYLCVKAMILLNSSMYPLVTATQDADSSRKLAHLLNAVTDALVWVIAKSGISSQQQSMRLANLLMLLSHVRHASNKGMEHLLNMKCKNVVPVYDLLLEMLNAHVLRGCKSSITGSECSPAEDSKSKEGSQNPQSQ
# Outline: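 Fluorescence intensity readout from a protein-fragment complementation reporter in HEK293T; ER-alpha/ER-beta LBD heterodimer. Dosing 8 h. Gain-of-signal fit relative to DMSO negative control; laser scanning cytometry of whole-well cell population.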
# [5] = target: T1, Estrogen receptor (Homo sapiens) + Estrogen receptor beta (Homo sapiens); experiment: OT_ER_ERaERb_1440: Odyssey Thera (OT) 24-hour HEK293T Protein-Complementation Assay for Estrogen Receptor-alpha/-beta Homodimer (AID 2283356);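 note: heteromer of ER alpha and ER beta binding domains; hits raise reporter fluorescence and both agonists and antagonists give an increase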
# Outline: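 Readout: mean fluorescence intensity in nucleus (agonists) or nucleus plus cytoplasm (antagonists), read by laser scanning cytometer after 24 h compound exposure of HEK293T cells carrying ERα/ERβ LBD fragment-complementation constructs; DMSO baseline.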
# [6] = target: chimpanzee Androgen Receptor (AR), AR (gene 747460) (UniProt O97775); experiment: NVS_NR_cAR: NovaScreen (NVS) Nuclear Receptor Binding Assay for chimpanzee Androgen Receptor (AR) (AID 2283346);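 note: radioligand displacement from AR measured by scintillation counting in a cell-free assay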
# chimpanzee Androgen Receptor (AR), AR (gene 747460), sequence (O97775 whole entry, looked up): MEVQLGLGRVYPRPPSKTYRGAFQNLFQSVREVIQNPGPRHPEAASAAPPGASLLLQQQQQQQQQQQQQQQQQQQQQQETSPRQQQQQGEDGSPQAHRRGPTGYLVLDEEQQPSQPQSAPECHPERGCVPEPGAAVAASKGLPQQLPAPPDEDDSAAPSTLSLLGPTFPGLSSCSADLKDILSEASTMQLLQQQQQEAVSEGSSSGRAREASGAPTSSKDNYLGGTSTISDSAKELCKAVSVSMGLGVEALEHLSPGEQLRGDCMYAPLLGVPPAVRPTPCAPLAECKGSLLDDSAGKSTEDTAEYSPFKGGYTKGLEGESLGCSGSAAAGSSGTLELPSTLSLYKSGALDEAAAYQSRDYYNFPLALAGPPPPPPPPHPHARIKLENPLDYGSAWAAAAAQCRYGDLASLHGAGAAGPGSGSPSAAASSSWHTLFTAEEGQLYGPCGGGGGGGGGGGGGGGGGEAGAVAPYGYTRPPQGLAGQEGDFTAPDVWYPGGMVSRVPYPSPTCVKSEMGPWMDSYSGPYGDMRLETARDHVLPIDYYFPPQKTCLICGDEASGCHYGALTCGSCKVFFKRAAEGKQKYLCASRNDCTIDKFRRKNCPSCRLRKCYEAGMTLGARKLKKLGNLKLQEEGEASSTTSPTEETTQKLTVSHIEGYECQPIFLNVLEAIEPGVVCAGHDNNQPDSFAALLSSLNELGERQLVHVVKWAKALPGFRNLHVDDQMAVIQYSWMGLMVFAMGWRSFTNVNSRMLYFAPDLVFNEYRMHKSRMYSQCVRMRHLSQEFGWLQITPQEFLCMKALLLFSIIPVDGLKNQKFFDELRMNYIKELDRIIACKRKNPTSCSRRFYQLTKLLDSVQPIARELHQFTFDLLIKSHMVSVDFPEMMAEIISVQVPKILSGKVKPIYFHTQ
# Outline: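 Cell-free radioligand displacement using receptor protein extracted from Sf9/Sf21 cells; bound radioligand measured by scintillation counting 72 hours after chemical dosing. Loss of signal versus DMSO baseline indicates binding; primary screen single-concentration in duplicate at 25 uM, actives followed in concentration series.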
# [7] = target: Estrogen receptor beta (Homo sapiens) (UniProt Q92731); experiment: OT_ER_ERbERb_0480: Odyssey Thera (OT) 8-hour HEK293T Protein-Complementation Assay for Estrogen Receptor-beta/-beta Homodimer (AID 2283357);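 note: active means signal gain over DMSO baseline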
# Estrogen receptor beta (Homo sapiens), sequence (Q92731 whole entry, looked up, the tested form may be a part): as the sequence (Q92731 whole entry, looked up, the tested form may be a part) above
# Outline: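 Fluorescence gain from complemented reporter fragments on ER-beta LBD homodimer in HEK293T was quantified against DMSO controls after 8 h treatment, fixation in 4% formaldehyde and Draq5 staining.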
# [8] = target: rat Gamma-Aminobutyric Acid Type A Receptor, Non-Selective (GABAR-NonSelective), Gabra1 (gene 29705) (UniProt P62813); experiment: NVS_LGIC_rGABAR_NonSelective: NovaScreen (NVS) Ligand-Gated Ion Channel Assay for rat Gamma-Aminobutyric Acid Type A Receptor, Non-Selective (GABAR-NonSelective) (AID 2283326)
# Outline: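 Compounds were first screened in duplicate at 25 uM, with actives run as singleton concentration series (max 50 uM). Binding of a radioligand to rat whole-brain GABA-A preparation was measured by filtration and scintillation counting after 1 h, DMSO baseline.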
# [9] = target: Retinoic acid receptor alpha (Homo sapiens) (UniProt P10276); experiment: NVS_NR_hRAR_Antagonist: NovaScreen (NVS) Nuclear Receptor Binding Assay for human Retinoic Acid Alpha Receptor Antagonism (RAR) (AID 2283358)
# Outline: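 Chemicals were first tested in duplicate at 25 uM, then actives in concentration series, in a cell-free TR-FRET antagonist binding format. Measurements were taken 2 hours after dosing and loss of signal was evaluated against DMSO controls.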
# [10] = target: human Peripheral-type Benzodiazepine Receptor (PBR), TSPO (gene 706) (UniProt P30536); experiment: NVS_MP_hPBR: NovaScreen (NVS) Membrane Protein Assay for human Peripheral-type Benzodiazepine Receptor (PBR) (AID 2283331);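 note: hits reduce radioligand binding relative to DMSO baseline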
# human Peripheral-type Benzodiazepine Receptor (PBR), TSPO (gene 706), sequence (P30536 whole entry, looked up): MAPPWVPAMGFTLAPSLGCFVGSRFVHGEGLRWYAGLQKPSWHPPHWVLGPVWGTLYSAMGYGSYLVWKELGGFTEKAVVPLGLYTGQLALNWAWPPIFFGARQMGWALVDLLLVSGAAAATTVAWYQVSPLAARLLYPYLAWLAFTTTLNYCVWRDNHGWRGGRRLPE
# Outline: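 Using human colon-derived membranes, this one-endpoint binding test reads radioligand loss by scintillation after 1 h. Screening started at 25 uM in duplicate, with positive and negative controls on every plate, and actives moved to dose series.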
# [11] = target: bovine Estrogen Receptor (ER), ESR1 (gene 407238) (UniProt P49884); experiment: NVS_NR_bER: NovaScreen (NVS) Nuclear Receptor Binding Assay for bovine Estrogen Receptor (ER) (AID 2283345);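 note: actives lower the bound radioligand count which means they displace the ER ligand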
# bovine Estrogen Receptor (ER), ESR1 (gene 407238), sequence (P49884 whole entry, looked up): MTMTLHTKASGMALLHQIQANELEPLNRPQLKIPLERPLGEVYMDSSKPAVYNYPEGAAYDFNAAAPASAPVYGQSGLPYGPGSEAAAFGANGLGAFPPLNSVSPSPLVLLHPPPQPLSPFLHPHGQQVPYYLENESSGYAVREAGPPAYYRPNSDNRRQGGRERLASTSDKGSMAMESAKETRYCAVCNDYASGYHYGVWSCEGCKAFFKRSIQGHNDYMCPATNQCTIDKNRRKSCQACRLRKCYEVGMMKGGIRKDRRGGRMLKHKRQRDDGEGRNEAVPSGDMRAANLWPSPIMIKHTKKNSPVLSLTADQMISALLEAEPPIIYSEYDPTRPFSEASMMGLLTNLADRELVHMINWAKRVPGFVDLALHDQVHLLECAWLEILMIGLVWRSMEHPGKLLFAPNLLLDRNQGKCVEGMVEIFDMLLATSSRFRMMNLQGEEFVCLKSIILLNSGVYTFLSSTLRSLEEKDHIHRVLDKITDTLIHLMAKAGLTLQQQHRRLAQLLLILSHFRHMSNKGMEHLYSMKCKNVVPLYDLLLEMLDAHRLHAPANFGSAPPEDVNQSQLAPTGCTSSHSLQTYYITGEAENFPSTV
# Outline: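 Cell-free radioligand binding with receptor from bovine uterine membranes, read by scintillation counting 18 h after dosing. Loss of specific binding was scored against DMSO; primary screen at 25 uM in duplicate, actives then run as concentration series.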
# [12] = target: Estrogen receptor (Homo sapiens) (UniProt P03372); experiment: NVS_NR_hER: NovaScreen (NVS) Nuclear Receptor Binding Assay for human Estrogen Receptor (ER) (AID 2283348)
# Outline: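 Radiodetection of ligand displacement in a lysate-based, cell-free format using MCF7 extracts, read at 18 hours. Duplicate 25 uM primary testing, then concentration series for actives.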
# [13] = target: Androgen Receptor/SRC-1 Co-activator, AR (gene 367) (UniProt P10275); experiment: OT_AR_ARSRC1_0480: Odyssey Thera (OT) 8-hour HEK293T Protein-Complementation Assay for Androgen Receptor/SRC-1 Co-activator (AID 2283354);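 note: hits raise the complementation signal above DMSO so AC50 marks enhancers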
# Outline: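 After 8 h dosing, stably expressing HEK293T cells with split-Venus AR/SRC-1 fusions were imaged (488, 635nm). The 488nm N/C ratio per image gave the endpoint, analysed in the positive direction against DMSO.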
# [14] = target: Sodium channel protein type 1 subunit alpha (Rattus norvegicus) (UniProt P04774); experiment: NVS_IC_rNaCh_site2: NovaScreen (NVS) Ion Channel Assay for rat Sodium Channel, Site 2 (NaCh) (AID 2283322);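 note: hit means loss of radioligand binding signal relative to DMSO so AC50 marks displacement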
# Outline: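 Initial duplicate single-point testing at 25 uM, followed by concentration-response runs for actives. Binding of radioligand to rat forebrain membranes quantified after 1 h via filter-based radiodetection.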
# [15] = target: rat Peripheral-type Benzodiazepine Receptor (PBR), Tspo (gene 24230) (UniProt P16257); experiment: NVS_MP_rPBR: NovaScreen (NVS) Membrane Protein Assay for rat Peripheral-type Benzodiazepine Receptor (PBR) (AID 2283335)
# rat Peripheral-type Benzodiazepine Receptor (PBR), Tspo (gene 24230), sequence (P16257 whole entry, looked up): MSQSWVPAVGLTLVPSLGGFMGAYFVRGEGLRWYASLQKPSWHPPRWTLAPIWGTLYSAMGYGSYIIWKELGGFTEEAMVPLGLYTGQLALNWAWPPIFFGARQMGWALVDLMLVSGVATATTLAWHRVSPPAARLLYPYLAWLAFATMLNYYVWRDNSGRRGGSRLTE
# Outline: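 Competitive displacement of specific radioligand from rat kidney membrane PBR, read by filtration and scintillation after 1 h. Compounds first tested at 25 uM in duplicate, then in concentration series; signal loss relative to DMSO.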
# [16] = target: human Opioid Receptor Mu (Opiate Mu), OPRM1 (gene 4988) (UniProt P35372); experiment: NVS_GPCR_hOpiate_mu: NovaScreen (NVS) G Protein-Coupled Receptor Assay for human Opioid Receptor Mu (Opiate Mu) (AID 2283290);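 note: hits lower bound tracer signal versus DMSO meaning displacement of the ligand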
# human Opioid Receptor Mu (Opiate Mu), OPRM1 (gene 4988), sequence (P35372 whole entry, looked up): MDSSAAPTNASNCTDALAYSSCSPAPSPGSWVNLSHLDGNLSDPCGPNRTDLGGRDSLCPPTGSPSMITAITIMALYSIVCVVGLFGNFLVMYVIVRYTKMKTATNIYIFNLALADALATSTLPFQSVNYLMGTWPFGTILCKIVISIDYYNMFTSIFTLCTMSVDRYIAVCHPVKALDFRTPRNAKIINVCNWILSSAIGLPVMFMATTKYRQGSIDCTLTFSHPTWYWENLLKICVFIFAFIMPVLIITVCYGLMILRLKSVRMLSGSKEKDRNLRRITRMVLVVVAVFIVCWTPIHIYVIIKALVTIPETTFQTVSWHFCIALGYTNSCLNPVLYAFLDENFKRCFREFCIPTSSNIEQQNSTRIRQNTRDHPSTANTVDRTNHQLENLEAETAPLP
# Outline: as §1, with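 “to membranes from CHO cells expressing the receptor;” for “on rat forebrain membranes;”, “2.5” for “4”, “reflects” for “indicates”, “followed up” for “then run”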
smiles,measurement,setting,value
CCOC(=O)c1ccc(C)cc1,outcome,[1],inactive
same,outcome,[2],inactive
same,outcome,[3],inactive
same,outcome,[4],inactive
same,outcome,[5],inactive
CC(=O)OC(C)c1ccccc1 (stereo unspecified),outcome,[1],inactive
same,outcome,[6],inactive
same,outcome,[2],inactive
same,outcome,[3],inactive
same,outcome,[4],inactive
same,outcome,[5],inactive
same,outcome,[7],inactive
Nc1ccc(C(=O)O)cc1,AC50,[8],2.62 µM (active)
same,outcome,[2],inactive
same,outcome,[3],inactive
same,outcome,[4],inactive
same,outcome,[5],inactive
same,outcome,[7],inactive
same,outcome,[9],inactive
C=C1C[C@H]2[C@@H]3C=C(C)C4=CC(=O)CC[C@]4(C)[C@H]3CC[C@]2(C)[C@@]1(OC(C)=O)C(C)=O,outcome,[1],inactive
same,AC50,[10],0.732 µM (active)
same,outcome,[11],inactive
same,AC50,[6],0.33 µM (active)
same,AC50,[12],18.5 nM (active)
same,outcome,[2],inactive
same,outcome,[3],inactive
same,AC50,[13],5.8 µM (active)
same,AC50,[5],16.9 µM (active)
same,outcome,[7],inactive
Nc1nc(N)nc(-c2ccccc2)n1,outcome,[14],inactive
same,outcome,[11],inactive
CCC(C)C(=O)OC (stereo unspecified),outcome,[14],inactive
Oc1ccc(-c2ccccc2)c(Cl)c1,outcome,[1],inactive
same,outcome,[11],inactive
same,AC50,[6],14.1 µM (active)
same,outcome,[12],inactive
same,outcome,[2],inactive
same,AC50,[3],12.2 µM (active)
same,AC50,[4],12.2 µM (active)
same,AC50,[13],31.5 µM (active)
same,AC50,[5],15.9 µM (active)
same,outcome,[7],inactive
CCCCCCO,outcome,[1],inactive
same,outcome,[2],inactive
same,outcome,[3],inactive
C/C=C/C=C/CCCCCCCO,outcome,[1],inactive
same,AC50,[10],12.2 µM (active)
same,outcome,[2],inactive
same,outcome,[3],inactive
CCCCNS(=O)(=O)c1ccccc1,outcome,[1],inactive
same,AC50,[15],25 µM (active)
same,outcome,[2],inactive
same,outcome,[3],inactive
same,outcome,[4],inactive
same,outcome,[5],inactive
same,outcome,[7],inactive
CC1=C(O)C(=O)C(C)O1 (stereo unspecified),outcome,[16],inactive
CC1=NN(c2ccc(S(=O)(=O)O)cc2)C(=O)C1N=Nc1ccccc1 (stereo unspecified),outcome,[1],inactive
same,outcome,[2],inactive
same,outcome,[3],inactive
COC(=O)[C@H](Cc1ccccc1)NC(=O)[C@@H](N)CC(=O)O (H-Asp-Phe-OMe),outcome,[1],inactive
same,outcome,[2],inactive
same,outcome,[3],inactive
CN(C)Cc1cc(CN(C)C)c(O)c(CN(C)C)c1,outcome,[1],inactive
same,outcome,[12],inactive
same,outcome,[2],inactive
same,outcome,[3],inactive
same,outcome,[13],inactive
CC(C=O)c1ccccc1 (stereo unspecified),outcome,[16],inactive
CC(C)CCCCCOC(=O)CS,AC50,[16],39.8 µM (active)
CCN1CN(CC)CN(CC)C1,outcome,[1],inactive
same,outcome,[6],inactive
same,outcome,[2],inactive
same,outcome,[3],inactive
same,outcome,[5],inactive
same,outcome,[7],inactive
